Source: PubChem
Only a selection was taken, and hits are over-represented in it overall.
Six1-Eya2 inh: qHTS Assay for Inhibitors of the Six1/Eya2 Interaction; activity change, % (no concentration beside the values); hit rate 0.56% among 360,000; Homeobox protein SIX1 (Homo sapiens) + Protein phosphatase EYA2 (Homo sapiens), …; AID 651725, 2012; AlphaScreen GST-Six1/His-Eya2 binding, biochemical; stronger effect = lower value; in the data active = activity change below about -65%; inconclusive = mostly about -30% to -63%
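Six1/Eya2 binding was read as AlphaScreen signal after compounds were pinned into GST-Six1 plus His-tagged Eya2 (5X stock 250/500 nM) in pH 8.0 Tris/NaCl/TCEP buffer, beads added, then incubated 1 h, 37 C, dark.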
Apoferritin bind: qHTS Assay for Identification of Novel General Anesthetics; Potency, µM (highest dose often 77.5 µM), without a hit: at the top dose activity change, negative = displacement, most hits filed as inhibitors; apoferritin/1-aminoanthracene competitive binding, fluorescence; hit rate 0.074% among 350,000; Ferritin light chain (Equus caballus), P02791; note: potency is the fitted concentration of half-maximal effect; nearly all actives have a fitted effect of over 20% in size
Target sequence (P02791 2-175 limits assumed): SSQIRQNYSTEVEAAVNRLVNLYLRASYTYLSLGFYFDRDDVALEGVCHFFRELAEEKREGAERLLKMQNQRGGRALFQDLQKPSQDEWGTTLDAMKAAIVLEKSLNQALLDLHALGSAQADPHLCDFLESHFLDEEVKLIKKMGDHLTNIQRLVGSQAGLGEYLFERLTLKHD
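Horse-spleen apoferritin (10 uM) in 50% saturated 1-aminoanthracene in PBS was incubated 10 min at room temperature with compound. Fluorescence (ex 380, em 535 nm) was normalized to free and bound 1-AMA, with concentration-response fitted by a four-parameter Hill equation.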
KDM4E inh: qHTS Assay for Inhibitors of Human Jumonji Domain Containing 2E (JMJD2E); JMJD2E catalytic domain, FDH-coupled NADH fluorescence (FDH is formaldehyde dehydrogenase); Potency, µM (top dose mostly 57.1 µM), for inactives: top-dose activity change, negative = inhibition, hits mostly inhibitors; hit rate 1.6% among 230,000; AID 2147, 2009; active = well fitted inhibition curve with a large enough effect, not every such curve was filed as active; inconclusive = small, poorly fitted or top-dose-only effect, or another doubt; inactive = no such curve, though single readings can be large or run the other way;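 note: potency is the fitted concentration of half-maximal effect; 0% = wells with enzyme and -100% = buffer wells without enzyme; nearly all actives have a fitted effect of over 50% in size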
Eya2 phos inh: qHTS Assay for Inhibitors of the Phosphatase Activity of Eya2; recombinant Eya2, OMFP fluorescence dephosphorylation (OMFP is methylfluorescein phosphate); Potency, µM (titrated, usually from 76.9 µM), for inactives: at the highest dose activity, negative = inhibition, actives largely listed as inhibitors; hit rate 0.006% among 330,000; note: potency is the fitted concentration of half-maximal effect
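Eya2 (0.2 uM) preincubated 10 min at ambient with compound, then OMFP substrate added at 50 uM; 10 min reaction in 50 mM HEPES pH 7.5, 50 mM NaCl, 5 uM MgCl2, 0.05% BSA, 1 mM DTT. Fluorescence read at Ex 485/Em 525 nm.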
CtBP-E1A blk: qHTS Assay for Inhibitors of the CtBP/E1A Interaction | CtBP / adenovirus E1A interaction (AlphaScreen) | hit rate 0.49% among 340,000 | activity change, % (no concentration beside the values) | AlphaScreen GST-E1A/His-CtBP binding, 1536-well; stronger effect = lower value; in the data active = activity change below about -65%; inconclusive = mostly about -30% to -63%
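In 5 uL wells, 23 nL compound meets equimolar GST-E1A and His-CtBP (5X stock 125 nM each) for 2 h, 37 °C. Beads (5X, 50 ug/mL) then 1 h, 37 °C, dark.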
GALK inh: qHTS Assay for Inhibitors of Human Galactokinase (GALK); Purified GALK, Kinase-Glo residual ATP luminescence; Potency, µM (doses to about 57.5 µM), without a hit: at the top dose activity change, negative = inhibition, most hits filed as inhibitors; hit rate 0.007% among 270,000; AID 1868, 2009; note: potency is the fitted concentration of half-maximal effect
Target sequence (P51570 whole entry, looked up): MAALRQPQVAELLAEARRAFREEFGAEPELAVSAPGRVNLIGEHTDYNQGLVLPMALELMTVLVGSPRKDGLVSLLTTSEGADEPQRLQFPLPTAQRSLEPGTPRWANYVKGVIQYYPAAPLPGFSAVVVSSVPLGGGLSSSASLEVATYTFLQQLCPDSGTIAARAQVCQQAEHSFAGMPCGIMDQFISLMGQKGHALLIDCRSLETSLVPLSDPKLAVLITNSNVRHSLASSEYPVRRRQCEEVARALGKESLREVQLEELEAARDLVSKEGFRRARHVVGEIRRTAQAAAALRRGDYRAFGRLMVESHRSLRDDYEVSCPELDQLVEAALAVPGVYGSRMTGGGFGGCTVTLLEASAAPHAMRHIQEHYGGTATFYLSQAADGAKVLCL
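Human GALK (5 nM) with 35 uM ATP and 100 uM galactose in 20 mM HEPES pH 8.0, 5 mM MgCl2, 60 mM NaCl, 1 mM DTT, 0.01% BSA. After 1 h at room temperature, leftover ATP was read by Kinase-Glo Plus luminescence.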
An asterisk follows results filed as active; ? = inconclusive; · = no result given. Unless noted, calls come from the whole dose curve; as a rule, active = well fitted curve in the direction sought with a large enough effect; inconclusive = small, poorly fitted or top-dose-only effect, or another doubt; inactive = no such curve, though single readings can be large; an effect the other way counts as inactive or inconclusive. Unless noted, % is set by controls: 0 for no effect and ±100 for the full control effect.

SMILES	Six1-Eya2 inh	Apoferritin bind	KDM4E inh	Eya2 phos inh	CtBP-E1A blk	GALK inh
Cc1ccccc1-n1c(O)c(/C=N/Nc2nc3c(c(=O)n(C)c(=O)n3C)n2C)c(=O)[nH]c1=S	-67.9*	-8.6%	?	1.4%	-78.0*	-2.9%
Fc1ccc(CCNCc2ccccc2Cl)cc1	9.2	-23.8%	3.1%	0.1%	11.3	-0.7%
COc1ccc(N/N=C/c2c(O)n(-c3cccc(C)c3)c(=O)[nH]c2=O)cc1	-12.9	?	-26.0%	1.2%	-8.1	3.0%
CCC1C(=O)OC[C@H]1Cc1cncn1C (stereo not given in full)	·	-7.1%	-1.8%	·	·	·
O=c1cc(CO)occ1O	·	·	25.1µM*	·	·	·
CCCCNC(=O)Oc1c(Br)cc2sc(=O)oc2c1Br	·	-0.4%	?	5.2%	·	4.9%
O=C(CNC(=O)c1ccc(Cl)cc1)OCC(=O)c1ccc2c(c1)OCCO2	6.8	10µM*	1.0%	4.3%	5.9	0.2%
Cn1c(O)c(C=NC2CCCCC2)c(=O)[nH]c1=S	-7.9	?	-8.7%	6.4%	4.4	1.4%
Nc1ccc(CC(N)c2csc(Nc3ncccn3)n2)cc1 (stereo not given)	-66.6*	·	·	·	-75.2*	·
CN1CCc2cc(O)cc3c2C1Cc1ccc(O)c(O)c1-3 (stereo not given)	·	-12.8%	?	·	·	·
CC1CCN(S(=O)(=O)c2ccc(NN=C(C#N)C#N)cc2)CC1	·	-15.4%	6.8%	-30.3%	·	-1.3%
CCOc1ccc(/C=C/c2nc(C#N)c(NCc3ccccc3)o2)cc1	·	39.8%	·	·	·	·
Cn1c(O)c(/C=N/Nc2ccccc2)c(=O)n(C)c1=O	3.0	?	3.5%	-1.7%	-6.8	1.4%
O=[N+]([O-])c1cccc(CN2CCN(Cc3ccc(Cl)cc3)CC2)c1	-24.5	-8.2%	28.2µM*	-4.4%	-10.5	11.6%
Cc1cccc(-n2c(O)c(/C=N/Nc3nc4c(c(=O)n(C)c(=O)n4C)n3C)c(=O)[nH]c2=S)c1	-89.6*	0.9%	?	-14.1%	-73.1*	1.3%
Cc1cc(C)nc(N/N=C/C2=C(O)CC(c3ccccc3)CC2=O)n1 (stereo not given)	·	-1.7%	?	-20.9%	·	5.0%
O=C1C(=O)c2ccccc2-c2ccccc21	-1.6	-16.3%	?	11.4%	?	3.16µM*
Cn1c(=O)c2c(nc(N/N=C/c3c(O)n(C4CCCCC4)c(=S)[nH]c3=O)n2C)n(C)c1=O	-81.2*	-9.2%	?	?	?	3.3%
Nc1ccccc1C(=O)OCC(=O)c1ccc2c(c1)OCCO2	-24.1	?	-21.5%	16.9%	·	10.9%
NC(Cc1ccc(F)cc1)c1csc(Nc2ncccn2)n1 (stereo not given)	?	·	·	·	-68.3*	·
Fc1ccc(CNCCc2ccccc2)cc1	0.1	-13.4%	31.6µM*	-2.2%	-14.0	0.2%
Oc1cc2c(cc1O)[C@H]1c3ccccc3CNC1CC2 (stereo not given in full)	·	·	20µM*	·	·	·
O=C(O)c1ccc[nH]c1=S	2.2	-4.6%	17.8µM*	?	-0.8	-0.8%
C/C=C1/CN2CC[C@]34C(=C(C=O)[C@H]1C[C@@H]23)Nc1ccccc14	·	-6.4%	-17.6%	·	·	·
N#CC(C#N)=NNc1ccc(S(N)(=O)=O)cc1	?	1.9%	-8.1%	-5.1%	-73.6*	1.9%
CC1Oc2cc3c(-c4c(O)cc(O)c5c(O)c6c(cc45)OC(C)C(C)C6=O)c(O)cc(O)c3c(O)c2C(=O)C1C (stereo not given)	-26.3	?	20µM*	-4.6%	-17.8	-13.3%
CCOP(=O)(OCC)/C(C#N)=C/c1cc(OC)ccc1OC	8.0	62.6%	-1.2%	-13.2%	·	0.5%
CCC(N)C(O)c1ccc(O)c(O)c1 (stereo not given)	·	1.2%	14.1µM*	·	·	·
O=[N+]([O-])c1cccc(CN2CC=C(c3ccc(F)cc3)CC2)c1	-10.4	-13.6%	·	?	-5.9	3.6%
